In all, about 140,000 compounds went through this assay and about 1,200 (0.86%) were called active. This is one part of a sample in which actives are shown more often than they occur. Rule as the data show it: active = activity change below about -25%; inactive = the rest.
What follows are compounds tested against Inositol hexakisphosphate kinase 1 (Homo sapiens) (UniProt Q92551) (assay: Primary qHTS assay for small molecule inhibitors of Inositol hexaphosphate kinase 1 (IP6K1)). Conditions: ADP-Glo luminescence, 2 h, active compounds read low.
Description: Assay Provider: Huijun Wei, M.S., Ph.D. School of Medicine, Johns Hopkins University, Baltimore, MD Inositol hexakisphosphate kinases (IP6Ks) catalyze pyrophosphorylation of inositol hexakisphosphate (IP6) into inositol 5-diphospho-1,2,3,4,6-pentakisphosphate (IP7), which is involved in numerous areas of cell physiology including glucose homeostasis, blood coagulation and neurological development. Inhibition of IP6Ks may be effective for the treatment of Type II diabetes, thrombosis, and psychiatric disorders. We performed a quantitative high throughput screen (qHTS) of 158,410 compounds for IP6K1 inhibitors using ankinase activity ADP-Glo Max assay. […] Medicinal chemistry SAR efforts in three chemical series identified potent IP6K1 inhibitors, which were further validated in an orthogonal LC-MS IP7 analysis.
PROTOCOL TABLE SEQUENCE No. (e.g., 1, 2, 3, etc.); […] (e.g., Cells, Incubation, Reagent, etc.); VALUE and DESCRIPTION. 1. Reagent, 3 uL of 1.3 mM ATP and 130 uM IP6 mixture in assay buffer was dispensed to a white, 1536-well assay plate. 2. Compound, 23 nL of compounds of the top two doses (57.5 uM and 19.1 uM final concentration) of the libraries were dispensed into the mixture using the Kalypsis pintool. 3. Reagent, 1 uL of 2.4 uM IP6K1 was dispensed to the assay plates. 4. Incubation, 2 hr incubation at room temperature. 5. Reagent, 2 uL of ADP-Glo reagent was added to the wells. 6. Incubation, 1 hr incubation at room temperature. 7. Reagent, 4 uL or ADP-Glo substate was added to the wells. 8. Incubation, 45 min incubation at room temperature. 9. Detection, luminescence signal was detected using the ViewLux microplate imager (PerkinElmer).
% is scaled to controls: 0 for no effect and ±100 for the full control effect.
Also: series mostly up to about 58 µM.

Chain of Inositol hexakisphosphate kinase 1 (Homo sapiens) (Q92551 whole entry, looked up): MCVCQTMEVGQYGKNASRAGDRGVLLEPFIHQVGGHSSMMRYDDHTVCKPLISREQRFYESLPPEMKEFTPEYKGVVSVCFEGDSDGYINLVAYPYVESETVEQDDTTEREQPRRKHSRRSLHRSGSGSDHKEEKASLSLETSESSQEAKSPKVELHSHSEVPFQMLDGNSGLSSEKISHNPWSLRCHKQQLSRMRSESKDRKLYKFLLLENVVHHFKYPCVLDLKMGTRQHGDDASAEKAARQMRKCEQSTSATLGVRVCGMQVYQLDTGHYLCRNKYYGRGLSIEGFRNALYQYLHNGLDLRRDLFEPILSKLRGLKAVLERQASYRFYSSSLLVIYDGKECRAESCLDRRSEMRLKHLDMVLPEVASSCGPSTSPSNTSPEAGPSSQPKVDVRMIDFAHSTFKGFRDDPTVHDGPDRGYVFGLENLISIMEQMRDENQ

Activity change, inactive:
COC(=O)c1ccc(NC(=O)CCc2c(C)nc3c(c(C)nn3-c3ccc(C)cc3)c2C)cc1 33%
CN1C(=O)CC(c2ccccc2)C1=O (stereo not drawn) 10.2%
COc1ccc(-c2nn(CC(=O)Nc3ccccc3F)c3c2cnc2ccc(F)cc23)cc1 6.83%
CC1(C)[C@H](Cc2cc(CC3CCCCC3)on2)C[C@@H]1NC(=O)C1CCC1 -13.8%
COc1ccc(C2Cn3nnc(C(=O)N4CCN(C(=O)c5cccc(Cl)c5)CC4)c3CO2)cc1 (stereo not drawn) 2.61%
CCOc1ccc(N2CC(c3nc4ccccc4n3CCOc3ccc(OC)cc3)CC2=O)cc1 (stereo not drawn) -11.8%
CN(c1ccccc1)c1cc(=O)c2ccnc(-c3ccc(CO)cc3)c2o1 -7.57%
O=C(Cc1cccc(F)c1)N1CCC[C@H]1c1nc(-c2ccc(F)cc2)n[nH]1 21.1%
O=C1CCN(CC(O)COc2ccccc2)c2cc3c(cc2CN1CC1CC1)OCO3 (stereo not drawn) -10.5%
CC(=O)c1cc(CC(=O)NCc2cc(F)c(F)cc2F)cs1 -1.78%
COc1cc(C(=O)NCCS(=O)(=O)N2CCN(c3ccccc3)CC2)cc(OC)c1OC 23.9%
COc1ccc(OCCCn2c(C3CC(=O)N(c4ccc(F)cc4)C3)nc3ccccc32)cc1 (stereo not drawn) -3.06%
O=C(NCC1CCOCC1)Nc1cccc(Cl)c1 18.6%
Cn1ncc2c(C(=O)NCc3ccc(Cl)cc3)cc(-c3ccc(F)cc3)nc21 11.6%
O=C(NCc1ccccc1)c1ccc2nc(-c3ccnc(Cl)c3)oc2c1 -0.193%
O=c1cc(N2CCOCC2)oc2c(NCc3ccncc3)nccc12 -7.16%
C=CCCC(CN1CCCC1)Oc1ncc(F)c(N2CCCC2)n1 (stereo not drawn) -2.11%
NC(=O)Cn1ccc2cc(OCC3CCN(C(=O)C4CCCC4)CC3)cnc21 -2.13%
Cc1oc(C(O)c2ccccc2)nc1C(=O)Nc1ccc2c(c1)CC(=O)N2 (stereo not drawn) 9.78%
CC1=C(C(=O)N(C)C)C(c2ccc(Cl)cc2)N2C(CC(=O)NC(C)c3ccccc3)=CSC2=N1 (stereo not drawn) 33.5%
Cc1noc(C)c1-c1nccc2c(=O)cc(N3CCOCC3)oc12 -13.2%
COc1ccc(-c2onc(C)c2C)cc1S(=O)(=O)NCCc1ccccc1 17.3%
O=C(Nc1cc(-c2ccncc2)nn1-c1ccccc1)c1ccccc1F -7.37%
CCOc1ccccc1CNC(=O)C1CCCN(S(=O)(=O)c2ccc3c(ccn3C)c2)C1 (stereo not drawn) -3.08%
O=C(C1CC1)N1CCC(N2CC(OCC3CC3)C23CCOCC3)CC1 (stereo not drawn) -1.99%
COc1ccc(N2CC(c3noc(-c4cc(OC)c(OC)c(OC)c4)n3)CC2=O)cc1 (stereo not drawn) 12.4%
COc1ccccc1NC(=O)c1cc(S(=O)(=O)NCCc2ccccc2)ccc1F 14.4%
COc1ccc(Cl)cc1-c1ccc2c(c1)C(=O)N1CCN(C(=O)CSC)C[C@@H]1C(=O)N2 -8.89%
Cc1cc(Cl)ccc1OCC(=O)N1CCc2n[nH]c(=O)n2CC1 -14.4%
CCCn1c(C)cnc1C1CCN(S(C)(=O)=O)C1 (stereo not drawn) 2.78%
Cn1c(CCC(=O)N2CC[C@H](CO)[C@H](O)C2)nc2cccnc21 -2.6%
O=C(NCc1ccc2c(c1)OCO2)C1CCCN(Cc2cccc(-c3cccs3)c2)C1 (stereo not drawn) -3.87%
C=CCCC(=O)N1CCC2(CCCN(Cc3cccc(F)c3F)C2=O)C1 (stereo not drawn) -2.13%
Cc1nc2c(c(C)nn2-c2ccccc2)c(C)c1CCC(=O)NCCc1ccc(Cl)cc1 11.8%
CC(=O)N1CCN(c2ccc3nnc(-c4ccc(C)cn4)n3n2)CC1 -10.9%

Activity change, active:
COc1c(C)cnc(CN(C)C(=O)C2CC(=O)N(C3CCCC3)C2)c1C (stereo not drawn) -26.5%
CCCS(=O)(=O)c1ncc(Cl)c(C(=O)Nc2scc(-c3ccccc3)c2C(=O)OCC)n1 -31.2%
CC(C)(C)OC(=O)N1CCC(c2c(C(=O)N3CCc4ccccc4C3)cnn2-c2ccc(F)cc2)CC1 -28.8%
CCOc1cccc2c1N[C@@H](c1ccc(C(=O)O)cc1)[C@H]1CC=C[C@@H]21 -85.5%
CO[C@H]1C=CO[C@@]2(C)Oc3c(C)c(O)c4c(O)c(c(/C=N/N5CCN(C)CC5)c(O)c4c3C2=O)NC(=O)/C(C)=C\C=C[C@H](C)[C@H](O)[C@@H](C)[C@@H](O)[C@@H](C)[C@H](OC(C)=O)[C@@H]1C -33.1%
Cc1cccc(C(=O)N2CCC3(CC2)CC(c2ccccc2)CN(C)C3)n1 (stereo not drawn) -35.9%
CCOc1ccccc1NC(=O)C1CCCN(S(=O)(=O)c2cn(C)cn2)C1 (stereo not drawn) -25.5%
Nc1nc2c(s1)C(c1ccccc1)CC(=O)N2 (stereo not drawn) -56.5%

Source: PubChem BioAssay AID1645851 (National Center for Advancing Translational Sciences (NCATS), 2021)
